Source: PubChem BioAssay
Sampled rows, rich in hits. Any-hit rate of the full collection: about 6%.
DRD3 antagonist: antagonists of human D3 dopamine receptor; hit rate 2.5% among 360,000; AID 652054; max response, negative = inhibition, %; D3R cells, DiscoveRx beta-arrestin luminescence, antagonist mode; hits give low values; in the data active means max response below about -50%; inconclusive means no clear call, values can overlap the other calls; further: on the % scale 0 is the no-effect control and ±100 the full control effect
Target sequence (P35462 whole entry, looked up): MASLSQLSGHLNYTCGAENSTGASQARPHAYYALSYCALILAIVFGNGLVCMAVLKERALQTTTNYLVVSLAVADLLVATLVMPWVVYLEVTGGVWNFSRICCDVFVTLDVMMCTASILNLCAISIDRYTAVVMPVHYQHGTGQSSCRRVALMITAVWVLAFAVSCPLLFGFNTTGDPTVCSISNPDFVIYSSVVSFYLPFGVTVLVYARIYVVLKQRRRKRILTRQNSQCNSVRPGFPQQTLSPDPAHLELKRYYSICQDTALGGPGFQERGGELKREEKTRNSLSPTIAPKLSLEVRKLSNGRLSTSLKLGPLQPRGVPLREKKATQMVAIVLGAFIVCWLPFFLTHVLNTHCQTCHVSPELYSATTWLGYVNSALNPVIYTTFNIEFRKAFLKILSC
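Cells expressing the human receptor were seeded at 1500 cells/well, incubated overnight at 37 degrees C in 5% CO2, then exposed to library compounds with dopamine controls for 90 minutes at 37 degrees C before luminescent detection.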
D1 ag: agonists of human D1 dopamine receptor. hit rate 1% among 360,000. HEK293 T-REx D1 cells, calcium flux, agonist mode. activation, % at 2 µM; in the data active means activation above about 30%; further: 0% is about no effect
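Inducible HEK293 T-REx D1 cells, force-coupled to calcium signalling, were plated at 4000 cells/well with tetracycline and held overnight at 30 C. After no-wash calcium dye loading, compound-evoked calcium rise over 180 s flagged agonists.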
D1 PAM: potentiators of human D1 dopamine receptor | P21728 | HEK293 TREx D1 cells, calcium flux, dopamine EC20 potentiation | potentiation, % at 10 µM | hit rate 0.036% among 360,000; in the data active means potentiation above about 30%; further: 0% is about no effect
DRD3 agonist: activates the human D3 dopamine receptor; D3R DiscoveRx beta-arrestin cells, luminescence, 90 min; hit rate 0.58% among 410,000; P35462; max activation, %; AID 652048; in the data active means max activation above about 30%; further: 0% is about no effect
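Cells at 1500/well, incubated overnight, then treated with pinned compounds (dopamine as control) for 90 min at 37 degrees C. DiscoveRx reagent added for 30 - 60 minutes at room temperature; luminescence read.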
D1 antagonist: human D1 dopamine receptor antagonism | P21728 | HEK293 TREx D1 cells, calcium flux, dopamine EC80; hits give low values | activity change, negative = inhibition, % at 10 µM | hit rate 3.2% among 360,000; in the data active means activity change below about -30%; further: on the % scale 0 is the no-effect control and ±100 the full control effect
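Tetracycline-induced HEK293 T-REx cells with force-coupled D1 receptor were loaded with a no-wash calcium dye. Compound was added after a 10 s baseline and read kinetically for 180 s; EC80 dopamine was then added and calcium flux followed another 180 s.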
An asterisk follows results filed as active; ? = inconclusive; . = no result given; ! = not confirmed by another sample.

SMILES	DRD3 antagonist	D1 ag	D1 PAM	DRD3 agonist	D1 antagonist
O=C(CN1C(=O)C2CC=CCC2C1=O)Nc1nc(-c2ccc(F)cc2)cs1 (configuration not stated)	30.3	4.5	-0.1	1.9	-46.2*
CCOC(=O)C1=C(C)N=c2s/c(=C/c3ccccc3)c(=O)n2C1c1ccc(OC)c(OC)c1 (configuration not stated)	-18.2	-0.5	-5.5	4.8	0.0
CCN(C(=O)CSc1nnc(-c2cc3occc3n2C)n1-c1ccccc1C)c1ccccc1	.	2.7	0.5	-1.5	0.6
CCN(CC)c1ccc2cc(C(=O)NCc3ccc(F)cc3)c(=N)oc2c1	.	170.1*	-10.6	.	-28.9
O=C(Nc1ccc(Cl)cc1)c1cc(S(=O)(=O)N2CCCc3ccccc32)ccc1F	.	5.3	0.7	-8.3	8.7
Cc1cc([N+](=O)[O-])nn1Cc1ccc(C(=O)N/N=C/c2ccc(O)cc2O)cc1	7.8	0.7	-4.9	3.9	-32.7*
C#CCN1C(=O)C(O)(CC(=O)c2ccc(OC)c(OC)c2)c2cc(Br)ccc21 (configuration not stated)	.	7.8	-2.5	6.8	8.4
CCCC(=O)N1CCC1(C)C(=O)Nc1ccc(OC)c(OC)c1 (configuration not stated)	-3.0	.	.	12.7	.
CCNc1nc(NCC)nc(Nn2cnnc2)n1	-5.1	1.5	-7.8	-14.0	-38.1*
CCOc1ccccc1CNC(=O)CCn1cccn1	.	0.7	-4.7	6.7	3.6
O=C1NC(=S)N/C1=C/c1cc([N+](=O)[O-])ccc1O	-106.5*	5.5	-2.2	-4.8	4.3
O=C(NCCN1CCC(Cc2ccccc2)CC1)C1CCN(S(=O)(=O)N2CCC3(CC2)OCCO3)CC1	-50.2*	3.6	-3.8	-7.4	5.9
Cc1cc2ccccc2n2c(SCC(=O)Nc3cccc(C(F)(F)F)c3)nnc12	.	1.1	-0.7	3.5	-0.9
COc1ccc(C(=O)N/N=C(\c2ccccc2)c2ccccn2)cc1	-56.3*	0.9	6.0	-12.7	-23.4
C/C(=N\NC(=O)c1ccccc1Cl)c1ccccn1	?	3.4	1.6	-11.1	3.2
COc1ccc(C(=O)Nc2ccc(NC(=O)CSc3nnc(-c4ccncc4)n3C)cc2)cc1	2.9	2.6	0.3	4.2	7.6
S=C(NCCc1ccccc1)Nc1ccc(Br)cc1	-22.9	15.4	-9.8	-3.3	-51.5*
COc1ccc(-c2nnc(SCC(=O)Nc3ccc(C)cc3)n2C)cc1	-6.3	-0.4	0.4	-6.9	-90.2*
CC(=O)Nc1ccc(NC(=O)C2CCN(S(C)(=O)=O)CC2)cc1	44.7	.	.	5.6	.
Fc1cccc(CNc2ncnc3ccc(-c4cccnc4)cc23)c1	.	3.3	-3.4	.	-4.1
CCCCN1C(=O)C(CC(=O)NCCCN(C)C)CC(C(=O)N2CCOCC2)=C1C (configuration not stated)	-23.1	.	.	-3.5	.
COc1ccccc1CNC(=O)COC(=O)c1c[nH]c2ccccc12	12.8	45.4*	-18.6	-0.7	-41.3*
Cc1nc2ccccc2n1-c1ccccc1	5.0	2.4	-5.5	-2.7	-25.1
CC1CCCCC1NC(=O)CN1C(=O)c2ccccc2S1(=O)=O (configuration not stated)	-2.9	4.4	1.4	-2.1	-2.0
CN(Cc1ccccc1)C(=O)c1ccc(NC(=O)Cc2cccc(NC(=O)C3CCCN(C(=O)CCc4ccccc4)C3)c2)cc1 (configuration not stated)	11.0	8.3	-3.8	29.1	-32.8*
SMILES	DRD3 antagonist	D1 ag	D1 PAM	DRD3 agonist	D1 antagonist
C/C(=N\NC(=O)C(c1ccccc1)c1ccccc1)c1ccccn1	-75.7*	8.1	0.0	-22.3	-20.9
CCC(Sc1nc2cc(OC)c(OC)cc2c(=O)n1Cc1ccc(Cl)cc1)C(=O)NCCOC (configuration not stated)	.	-0.3	-2.1	-8.5	0.0
COc1ccc(C(CNC(=O)c2cccc(S(=O)(=O)Nc3ccccc3OC)c2)N2CCCC2)cc1 (configuration not stated)	-64.7*	7.0	-2.3	-30.8	-4.4
Cc1ccc(C)c2[nH]c(=O)c(CN(CCN3CCCC3)C(=O)Nc3cccc(Cl)c3)cc12	0.9	39.0*	-11.3	1.2	-12.3
O=C1Cc2ccccc2Sc2ccccc21	-24.6	1.4	1.1	-5.9	4.9
Cc1cc(/C=C2\C(=N)N3N=C(C(C)C)SC3=NC2=O)c(C)n1Cc1ccccc1	10.6	111.7*	-1.7	-13.0	-40.0*
CC(=NCc1ccco1)c1c(C)[nH]n(-c2nc3ccccc3s2)c1=O	16.1	-0.9	-6.6	-1.9	-65.7*
COc1ccc(C(CNC(=O)c2ccc(C)c(S(=O)(=O)N3CCCCC3)c2)N(C)C)cc1OC (configuration not stated)	-10.4	2.0	0.9	-1.3	14.3
CCCn1c(N2CCN(CC(=O)NCc3cccs3)CC2)nc2ccccc21	-66.6*	1.0	-3.1	-3.4	7.1
Cn1cc(C(c2ccccc2)c2ccc(Cl)s2)c2ccccc21 (configuration not stated)	.	2.0	-0.8	-20.4	1.5
COCCCNC(=O)CCCn1c(=O)c2cccn2c2cccnc21	.	1.3	-2.8	-24.7	-6.7
Cc1cccc(C)c1-n1nnnc1C(c1ccnc2ccccc12)N(Cc1ccccc1)Cc1ccccc1 (configuration not stated)	-7.6	.	.	3.5	.
CC(=O)N[C@@H](C=O)[C@H](O)[C@H](O)[C@@H](O)CO	.	.	.	-0.5	.
OC1(c2ccc(Cl)cc2)CCN(Cc2c[nH]c3ccccc23)CC1	-100.9*	.	.	-86.5	.
O=C(NC1CC1)C1=C[C@@H](c2coc3ccccc3c2=O)C[C@@H](OCc2ccc(CO)cc2)O1	-5.9	34.5*	4.8	-2.9	3.9
COc1ccc(CCNC(=O)CCn2c(=O)c3cccn3c3ccc(F)cc32)cc1OC	.	0.9	-3.5	-16.0	-26.8
CC(NC(=O)C1CC1)C(c1cccs1)N1CCN(c2ccccc2)CC1 (configuration not stated)	-5.0	1.4	1.9	-4.5	1.6
O=S1(=O)[C@H]2C[C@@H]3CC[C@]2(CN1Cc1cccc(F)c1)O3	4.6	0.8	-8.7	-18.2	-46.5*
Oc1c(C(c2ccccc2F)N2CCC3(CC2)OCCO3)sc2nc(-c3ccco3)nn12 (configuration not stated)	.	-2.7	-2.4	0.9	.
CCOC(=O)C1=C(C)N=c2s/c(=C\c3ccc(OCC(=O)O)cc3)c(=O)n2C1c1ccc(Cl)cc1 (configuration not stated)	19.3	38.5*	-4.9	4.7	2.2
CCOc1ccc(C2NC(=O)C(C#N)=C(S)N2c2ccc(OC)cc2)cc1OC (configuration not stated)	-68.3*	4.2	1.4	0.1	14.3
OC(COCc1ccccc1)CN1CCc2ccccc2C1 (configuration not stated)	-64.9*	3.5	-0.3	-10.6	-6.4
COc1ccc(CNc2nc(-c3ccccc3)nn2C(=O)c2ccc([N+](=O)[O-])cc2)cc1	-5.2	0.0	-1.2	2.2	4.7
